Screen size: about 52,000 compounds; about 4,300 (8.3%) were called active. This excerpt belongs to a sample that is enriched for actives. A number with no mark means an inactive call. Rule as the data show it: active = survival mostly below about 52% (no sharp cut-off); inactive = mostly above about 56%.
test system: DeltatarO mutant; experiment: S. aureus survival, RN4220 and DeltatarO strains – OD600, teichoic acid synthesis inhibitors, primary screen (AID 463173); conditions: S. aureus RN4220 wild type/DeltatarO growth, OD600, 18 h, stronger effect = lower value, screened at 18.75 µg/mL (by protocol)

Row | Structure (SMILES) | survival
1 | Cc1cc(F)ccc1NC(=O)CS(=O)(=O)c1cccc2nsnc12 | 77%
2 | CCOc1cc(C(=O)OCc2cc(=O)n3nc(CC)sc3n2)cc(OCC)c1OCC | 87%
3 | Cc1ccc(C)c(N2CCN(C(=O)Cn3cnc4onc(-c5ccc(F)cc5)c4c3=O)CC2)c1 | 83%
4 | c1cc(CNC2CCCCC2)co1 | 72%
5 | COc1ccc(OC)c(CNc2nc3ccc(C)cc3n3nnnc23)c1 | 88%
6 | COc1cc(NC(=O)CSc2nc3nc(C)c(Cc4ccccc4Cl)c(C)n3n2)cc(OC)c1 | 73%
7 | CCN(c1ccccc1)S(=O)(=O)c1ccc(NC(=O)c2nc(SC)ncc2Cl)cc1 | 55%
8 | Cc1c(CC(=O)NCc2ccccc2Cl)c(=O)oc2cc(O)ccc12 | 44% (active)
9 | Cc1cccc(C)c1OCC(=O)N1CCC(c2nc3ccccc3o2)CC1 | 86%
10 | Cc1ccccc1NC(=O)CN(c1ccc(Cl)cc1Cl)S(=O)(=O)c1ccccc1 | 44%
11 | COc1ccc(C(=O)n2nc(N)c3cc4ccc(C)cc4nc32)cc1OC | 94%
12 | CC(C)(C)C1CCc2c(sc(NC(=O)c3ccccc3F)c2C(=O)NCc2ccco2)C1 (centres undefined) | 61%
13 | CCCN(C(=O)c1cc2c(=O)oc3ccccc3c2s1)c1cccc(Cl)c1 | 47%
14 | O=C(CCn1cnc2onc(-c3ccc(F)cc3)c2c1=O)N1CCN(c2ccc(F)cc2)CC1 | 77%
15 | COc1ccc(-c2noc(-c3cccc(OC)c3OC)n2)cc1 | 8% (active)
16 | O=C(CSc1nc2c(c(=O)[nH]1)CCC2)Nc1cccc(O)c1 | 86%
17 | COc1ccccc1CNC(=O)CSCc1nc(-c2ccc(OC)c(OC)c2)oc1C | 71%
18 | COc1ccc(C(=O)Nc2cc3cc(Cl)ccc3oc2=O)cc1OC | 73%
19 | CCOc1ccc(CNC(=O)c2ccc3c(c2)nc2n3CCC(C)C2)cc1OC (centres undefined) | 73%
20 | COC(=O)COc1ccc2oc(-c3ccc(OC)cc3)cc(=O)c2c1 | 36% (active)

Row | Structure (SMILES) | survival
21 | CC(C)Oc1ccc(CNS(=O)(=O)c2cnc(N)nc2)cc1 | 115%
22 | Cc1ccc(Cl)cc1NC(=O)CCc1c(C)nc2c3cccnc3nn2c1C | 103%
23 | CC(=O)Nc1ccc(-c2cc(C(=O)O)c3c(-c4ccccc4)[nH]nc3n2)cc1 | 56%
24 | COc1cc(Nc2ncc3c(n2)CCN(Cc2cc(F)cc(F)c2)C3)cc(OC)c1 | 67%
25 | COc1ccccc1Nc1cc(C(=O)NCc2cccs2)c2ccccc2n1 | 73%
26 | Cc1cccc(N2C(=O)C(CC(=O)Nc3cccc(F)c3)N(Cc3cccs3)C2=O)c1 (centres undefined) | 8% (active)
27 | O=c1c2sccc2n(Cc2cc(=O)n3ccccc3n2)c(=O)n1-c1cc(F)ccc1F | 69%
28 | N=c1n(CCO)c2ccccc2n1Cc1ccccc1F | 47% (active)
29 | O=C(COc1ccccc1[N+](=O)[O-])Nc1ccc(-c2nc3ccccc3s2)cc1 | 63%
30 | CCOc1ccc(/C=C/c2nc3ccccc3n2S(=O)(=O)c2ccc(Br)cc2)cc1 | 59%
31 | COc1cc(C)ccc1OCCSc1nnc(-c2cccs2)o1 | 40% (active)
32 | CCOC(=O)c1c(NC(=O)c2cc(-c3cccc(Cl)c3)on2)sc(C(C)=O)c1C | 56%
33 | CSc1nc(-c2ccc(Cl)cc2)nn1C(C)=O | 57%
34 | COCCNC(=O)CSc1nc(-c2ccc(F)cc2)[nH]c1-c1ccc(Cl)cc1 | 71%
35 | COc1cccc(NC(=O)CCc2nc(-c3cc(OC)c(OC)c(OC)c3)no2)c1 | 73%
36 | O=C(C1CCN(c2ncnc3c2nc2n3CCCCC2)CC1)N1CCN(c2ccc(F)cc2)CC1 | -1% (active)
37 | CCN(CCCNC(=O)c1c(C)oc2ncn(CC(C)C)c(=O)c12)Cc1ccccc1 | 83%
38 | COc1cccc(-c2nnc(-c3ccccc3NC(=O)c3ccc(F)cc3F)o2)c1 | 78%
39 | Cc1c(C(=O)Nc2ccc(F)c(F)c2)oc2ccc(S(=O)(=O)N3CCCCC3)cc12 | 52% (active)
40 | CCOC(=O)c1cc2c(=O)n3ccccc3nc2n(CC2CCCO2)c1=NC(=O)c1ccccc1Br (centres undefined) | 47% (active)

Row | Structure (SMILES) | survival
41 | NS(=O)(=O)c1ccc(NC(=O)CCn2c(=O)oc3ccccc32)cc1 | 73%
42 | CC(C)OC(=O)/C(C#N)=C/c1ccc(-c2ccc(Cl)c(Cl)c2)o1 | 72%
43 | Cc1cccc(CNC(=O)c2cnc3sc(N4CCCCCC4)nn3c2=O)c1 | 99%
44 | Cc1ccc(S(=O)(=O)N(CC(=O)NCCSc2ccc(Cl)cc2)c2ccccc2C)cc1 | 58%
45 | COc1ccc(S(=O)(=O)n2nc(C)c(S(=O)(=O)N3CCCCCC3)c2C)cc1OC | 6% (active)
46 | CCOC(=O)c1cc(-c2ccccc2)n(CCC(=O)NCCc2ccc(C)cc2)c1C | 71%
47 | COC(=O)c1ccc(NC(=O)C(C)N2Cc3ccccc3C2=O)cc1 (centres undefined) | 66%
48 | CCN(CC)S(=O)(=O)c1ccc2c(c1)N(CC(=O)NCCCN1CCN(c3cc(Cl)ccc3C)CC1)C(=O)CO2 | 53%
49 | Cc1ccc(NS(=O)(=O)c2ccc3c(c2)CC(=O)N3)cc1Cl | 47% (active)
50 | CN1C(=O)c2ccccc2Sc2ccc(NC(=O)NCc3ccc(Cl)cc3)cc21 | 96%
51 | COc1ccc(Nc2ncnc3c2cnn3-c2ccc(C)cc2)cc1Cl | 128%
52 | COc1ccc(CCNC(=O)c2cc(-c3ccccc3)nc3ccccc23)cc1OC | 58%
53 | CCCCN1C(=O)C(O)(c2c(C)[nH]c3ccccc23)c2cc(Br)ccc21 (centres undefined) | 27% (active)
54 | Cc1noc(-c2ccc(NCc3ccccc3)c([N+](=O)[O-])c2)n1 | 66%
55 | COc1ccc(CCn2c3c(c(=O)[nH]c2=O)C(NC(=O)c2ccccc2F)(C(F)(F)F)C(=O)N3)cc1OC (centres undefined) | 60%
56 | COC(=O)C1=CNC=C(C(=O)OC)C1c1ccc(Cl)cc1 | 88%
57 | COc1ccccc1CC(=O)Nc1ccc2nc(Nc3cccc(C(F)(F)F)c3)cc(C)c2c1 | 92%
58 | CCc1ccc(-c2cc(C)no2)cc1S(=O)(=O)Nc1ccc(Cl)cc1 | 68%
59 | COc1ccc(NC(=O)c2sc3nc(C)c(C(=O)Nc4ccc(Cl)cc4)c(-c4ccc(Br)cc4)c3c2N)cc1 | 57%

Source: PubChem BioAssay AID463173 (ICCB-Longwood Screening Facility, Harvard Medical School, 2010)
